40 compounds from PubChem BioAssay (Tox21) can be followed below.

The structures appear in SMILES notation. Active and inactive are the calls of the source. Calls come from the whole dose curve; as a rule, active = well fitted activation curve with a large enough effect in the repeat runs; inconclusive = weak or mixed curves; inactive = flat fitted curve, though single readings scatter.
% is set by controls: 0 for no effect and ±100 for the full control effect.

The test in a line: Caspase-3/7 induction in CHO-K1 cells by small molecules, qHTS assay (AID 1346980). Note: nearly all actives have a fitted effect of over 15% in size. To be noted: CHO-K1 caspase-3/7 induction, Caspase-Glo luminescence, 17 h; series mostly up to 92.4 µM; caspase-3/7 activation: at the top concentration. The source says: National Center for Advancing Translational Sciences [NCATS]
NIH Chemical Genomics Center [NCGC]
U.S. Environmental Protection Agency [EPA]
National Institutes of Environmental Health Sciences [NIEHS]
National Toxicology Program [NTP]
Apoptosis is a process of programmed cell death and plays a central role in the development of multicellular organisms. It is a highly regulated process and induces cell death by activating caspases, which are the members of cysteine aspartic acid-specific protease (caspase) family. Caspases involved in apoptosis are classified by their mechanism of action as initiator caspases (caspase-2, -8, -9 and -10) and executioner caspases (caspase-3, -6, and -7). Inhibition of apoptosis results in number of cancers, autoimmune diseases, inflammatory diseases and viral infection. To identify small molecule compounds that induce apoptosis, a homogeneous, luminescent Caspase-Glo 3/7 assay was used. Wild type CHO-K1 cells were used to screen Tox21 libraries for identifying caspase-3/7 activity inducers.
CHO-K1 cells were dispensed at 1,500 per well in 5uL of culture medium into white solid bottom 1536-well plates (Corning Life Sciences, Corning, NY) using a Multidrop Combi (Thermo Scientific, Waltham, MA) dispenser. The assay plates were incubated at 37 C and 5% CO2 for 5hr, and then 23nL of compounds dissolved in DMSO and positive control were transferred using a Pintool station (Wako, San Diego, CA). The assay plates were incubated at 37C and 5% CO2 for 17hr. For caspase-3/7 activity read, 4uL of Caspase-Glo 3/7 reagent (Promega Corporation, Madison, WI) was added to each well of the assay plates using Flying Reagent Dispenser (FRD, Aurora Discovery, San Diego, CA) and incubated the assay plates at room temperature for 30min. The luminescence signal was quantified using a ViewLux plate reader (Perkin Elmer, Shelton, CT).
For the compound `CCOC(=O)C(SP(=S)(OC)OC)c1ccccc1` (stereo not given), the “caspase-3/7 activation” value was -0.0321% (inactive). `CCN1CCCC1CNC(=O)C(O)(c1ccccc1)c1ccccc1` (stereo not given): the “caspase-3/7 activation” value was 2.06% [at 42.5 µM] (inactive).

Turning to `O=C/C=C/c1ccco1`, the “caspase-3/7 activation” value was -0.0204% (inactive).

With `CCN[C@@H](C)Cc1ccccc1`, the “caspase-3/7 activation” value was 2.3% (inactive). In the case of `CCOC(=O)N(C)N=O` it was 0.424% (inactive). Regarding `CC(C)(C)C(=O)Cl`, the “caspase-3/7 activation” value was -0.249% (inactive).

With `CC(C)(C1CCC(O)CC1)C1CCC(O)CC1` (stereo not given), the “caspase-3/7 activation” value is 1.63% (inactive). For the compound `CC[C@@H](CO)NC(=O)[C@@H]1C=C2c3cccc4[nH]cc(c34)C[C@H]2N(C)C1`, the “caspase-3/7 activation” value was -0.375% [at 42.5 µM] (inactive). On to `COC(=O)[C@@H](N)CCCN/C(N)=N/[N+](=O)[O-]`, for which the “caspase-3/7 activation” value is 0.614% [at 42.5 µM] (inactive).

With `CNC(=O)Oc1cc(C)c(N(C)C)c(C)c1`, the “caspase-3/7 activation” value is -1.37% (inactive).

`CC[C@H](N)c1ccccc1`: the “caspase-3/7 activation” value was 0.296% (inactive). Under `CCSC(=O)Cl` stands -0.763% (inactive).

As for `N#CC(Br)(Br)C(N)=O`, the “caspase-3/7 activation” value was 2.63% (inactive). Under `CCOC(=O)C(Cl)Cc1cc(-n2nc(C)n(C(F)F)c2=O)c(F)cc1Cl` (stereo not given) stands -0.0339% (inactive); under `O=C1CCCCC1Cl` (stereo not given), 0.101% (inactive); under `ClC(Cl)(Cl)Cl`, -0.907% (inactive). In the case of `CN(C)CCN(C)C` it was 0.0794% (inactive); in that of `Cc1ccc(Cl)c(O)c1`, -0.291% [at 42.5 µM] (inactive); in that of `NCCOS(=O)(=O)O`, -0.395% (inactive).

On to `CN1C(=O)COc2c(C(=O)NC3CN4CCC3CC4)cc(Cl)cc21` (stereo not given), for which the “caspase-3/7 activation” value is 0.768% [at 42.5 µM] (inactive). In the case of `CCC(=O)OC1(c2ccccc2)CCN(C)CC1` it was -0.197% (inactive). Under `CCN(CC)CCOC(=O)C(O)(c1ccccc1)c1ccccc1` stands 0.904% [at 42.5 µM] (inactive); under `c1ccc2c(c1)CCNC2`, 0.0718% (inactive). Under `CCC(C)C(C)(COC(N)=O)COC(N)=O` (stereo not given) stands 2.22% [at 42.5 µM] (inactive); under `CCN(CCO)CCn1c(Cc2ccccc2)nc2c1c(=O)n(C)c(=O)n2C`, -1.17% [at 42.5 µM] (inactive); under `CC(C)[N+](C)(CCC(C(N)=O)(c1ccccc1)c1ccccc1)C(C)C`, -0.595% [at 42.5 µM] (inactive). For the compound `S=C=S`, the “caspase-3/7 activation” value was 0.315% (inactive). Under `O=C(Cl)C(Cl)Cl` stands 1.36% (inactive).

In the case of `CCc1ccc(C2CCNCC2)cc1`, the “caspase-3/7 activation” value was 0.133% [at 42.5 µM] (inactive). In the case of `C[C@@H](N)[C@@H](O)c1ccccc1` it was -0.0941% [at 42.5 µM] (inactive); in that of `O=P(O)(O)c1ccccc1`, -0.787% (inactive). In the case of `C=CCC1(C(C)CC)C(=O)NC(=O)NC1=O` (stereo not given) it was -0.593% [at 42.5 µM] (inactive); in that of `NC(=O)OCCCc1ccccc1`, 0.303% [at 42.5 µM] (inactive); in that of `CC#Cc1cc(C)nc(Nc2ccccc2)n1`, -0.413% (inactive).

As for `Clc1nc(Cl)nc(Nc2ccccc2Cl)n1`, the “caspase-3/7 activation” value was 0.015% (inactive). Take `Cn1c(CCCC(=O)O)nc2cc(N(CCCl)CCCl)ccc21`: the “caspase-3/7 activation” value was -0.812% [at 42.5 µM] (inactive). In the case of `COc1ccc2c(C(=O)c3ccc(Cl)cc3)c(C)n(CC(=O)O)c2c1` it was -0.368% [at 42.5 µM] (inactive); in that of `O=C(Cl)OCc1ccccc1`, 0.894% (inactive). In the case of `COC[C@@H](NC(C)=O)C(=O)NCc1ccccc1` it was 1.56% [at 42.5 µM] (inactive); in that of `CCN(CC)C1CCCCC1`, 0.384% (inactive).
